# Unmarked numbers belong to inactive results.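 How the source made its calls: active means compounds lowering delta-delta-Ct, meaning more Pax4 mRNA, with half-max potency at most twice the top tested dose; inconclusive means flat fit dropping 30 to 70 percent, or unreliable fit; inactive means the rest.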
# Assay: activators of Pax4 gene expression, dose response, mouse alpha TC1 cells, RT-qPCR, cherry-picks (AID 1053206)
# Settings: Pax4 mRNA qPCR, 6 days, stronger effect = lower value; at 19.5 µM unless noted
row,Structure (SMILES),max activity (delta-delta-Ct)
1,COc1ccc(S(=O)(=O)Nc2ccc3c(c2)CC(=O)N([C@H](C)CO)C[C@H](C)[C@H](CN(C)Cc2ccc(C(=O)Nc4ccccc4N)cc2)O3)cc1,-0.17%
2,Cc1cccc(-c2ccc(C3[C@@H]4CN(Cc5cccc(F)c5)C[C@H]3N4)cc2)c1 (stereo partly drawn),-2.82%
3,C[C@H](CO)N1C[C@H](C)[C@@H](CN(C)Cc2ccccc2)Oc2c(NC(=O)Cc3cn(C)c4ccccc34)cccc2C1=O,-0.003% [at 10 µM]
4,Fc1cccc(CN2C[C@@H]3N[C@H](C2)C3c2ccc(/C=C/c3ccccc3)cc2)c1 (stereo partly drawn),-3.37% [at 21 µM]
5,C(=C\c1ccc(C2[C@@H]3CN(Cc4ccc5c(c4)OCO5)C[C@H]2N3)cc1)/c1ccccc1 (stereo partly drawn),-0.457%
6,O=S(=O)(c1ccc(F)cc1)N1C[C@@H]2N[C@H](C1)C2c1ccc(/C=C/c2ccccc2)cc1 (stereo partly drawn),-0.01% [at 10 µM]
7,C/C=C/c1ccc(C2[C@@H]3CN(C(=O)Nc4ccc(C(F)(F)F)cc4)C[C@H]2N3)cc1 (stereo partly drawn),-0.019%
8,CN(C)C(=O)c1cccc(-c2ccc(C3[C@@H]4CN(Cc5ccccc5F)C[C@H]3N4)cc2)c1 (stereo partly drawn),0.001% [at 5 µM]
9,COc1cccc(-c2cccc(-c3nc(C(=O)Nc4ccc(-c5ccccc5)cc4)cc4c3[C@@H](CCO)N(S(=O)C(C)(C)C)C4)c2)c1 (stereo partly drawn),-0.152%
10,Cc1ccccc1S(=O)(=O)N1C[C@@H]2N[C@H](C1)C2c1ccc(-c2cccc(C#N)c2)cc1 (stereo partly drawn),-0.001% [at 2.6 µM]
11,C[C@H]1CNC(=O)[C@@H](Cc2ccc(C(F)(F)F)cc2)CCn2nncc2COC1,0.001% [at 0.16 µM]
12,CNC[C@@H]1Oc2cc(C#Cc3ccccc3OC)ccc2S(=O)(=O)N([C@H](C)CO)C[C@H]1C,-0.002% [at 0.6 µM]
13,CO[C@@H](CN(C)Cc1cc(F)ccc1F)[C@@H](C)CN(C(=O)Nc1ccc(C(F)(F)F)cc1)[C@H](C)CO,-0.501% [at 10 µM]
14,C[C@@H]1CN([C@@H](C)CO)C(=O)Cc2cc(NC(=O)C3CCCCC3)ccc2O[C@@H]1CN(C)Cc1ccc(Cl)c(Cl)c1,-0.143% [at 1.2 µM]
15,N#Cc1cccc(-c2ccc(C3[C@@H]4CN(C(=O)Nc5ccc(C(F)(F)F)cc5)C[C@H]3N4)cc2)c1 (stereo partly drawn),-0.156%
16,COc1cc(CN2C[C@@H]3N[C@H](C2)C3c2ccc(-c3ccc(C#N)cc3)cc2)cc(OC)c1 (stereo partly drawn),-0.065%
17,COc1ccc2c3c(n(C)c2c1)[C@@H](CO)N(CC1CC1)CC31CN(C(=O)c2ccc3c(c2)OCO3)C1,-0.004% [at 0.038 µM]
18,C/C=C/c1ccc([C@H]2[C@@H](CO)N3C(=O)CN(Cc4ccc(F)cc4)C[C@@H]23)cc1,-0.008% [at 0.16 µM]

# — PubChem BioAssay AID1053206 (Broad Institute, 2014)
